ERK AVP block: blocks ERK signaling stimulated by vasopressin. HEK293-V1b, vasopressin-stimulated pERK AlphaScreen. Potency, µM (doses to about 57.5 µM), without a hit: top-dose activity, negative = inhibition, hits mostly inhibitors. hit rate 0.99% among 72,000. AID 995; also: % is scaled to controls: 0 for no effect and ±100 for the full control effect; nearly all actives have a fitted effect of over 55% in size
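Phosphorylated ERK1/2 detected via AlphaScreen bead proximity in lysates of V1b-expressing HEK293 cells given 25 nM vasopressin for 5 min after 30 min compound exposure (37 °C). AC50 from Hill equation; basal DMSO 0%, vasopressin 100%.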
Tau filament bind: tau filament binding. Potency, µM (top dose mostly 57.1 µM), without a hit: top-dose activity change, negative = inhibition. recombinant tau filaments, thioflavin S fluorescence, 15 h; filaments grown with octadecylsulfate alongside compound. P10636. AID 596. hit rate 2% among 71,000;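 also: % is scaled to controls: 0 for no effect and ±100 for the full control effect; actives lower thioflavin S fluorescence by blocking filaments or displacing dye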
Target sequence (P10636 whole entry, looked up): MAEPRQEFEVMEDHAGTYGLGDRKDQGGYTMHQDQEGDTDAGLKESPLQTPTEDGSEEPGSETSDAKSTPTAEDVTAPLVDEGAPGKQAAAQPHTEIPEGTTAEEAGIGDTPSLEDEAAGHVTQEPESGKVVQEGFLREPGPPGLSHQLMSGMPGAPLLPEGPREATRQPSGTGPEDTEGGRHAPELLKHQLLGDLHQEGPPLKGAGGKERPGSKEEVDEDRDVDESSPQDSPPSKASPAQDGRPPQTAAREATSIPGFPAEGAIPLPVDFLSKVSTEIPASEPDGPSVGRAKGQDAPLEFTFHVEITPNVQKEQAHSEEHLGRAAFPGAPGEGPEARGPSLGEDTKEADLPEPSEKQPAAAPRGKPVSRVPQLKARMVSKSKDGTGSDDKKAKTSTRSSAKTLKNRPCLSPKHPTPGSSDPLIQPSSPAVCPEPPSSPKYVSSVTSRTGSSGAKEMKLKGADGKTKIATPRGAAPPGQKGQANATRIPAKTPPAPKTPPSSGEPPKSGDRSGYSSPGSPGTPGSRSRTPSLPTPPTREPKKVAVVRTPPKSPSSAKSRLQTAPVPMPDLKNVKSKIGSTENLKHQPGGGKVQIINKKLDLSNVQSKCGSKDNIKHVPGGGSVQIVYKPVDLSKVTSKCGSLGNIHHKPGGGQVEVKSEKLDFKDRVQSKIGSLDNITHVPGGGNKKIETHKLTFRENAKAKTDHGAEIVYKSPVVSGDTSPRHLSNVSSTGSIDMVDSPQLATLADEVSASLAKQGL
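Tau 2 uM in ThS buffer dispensed; compound added; 60 uM ODS added (finals 1 uM tau, 30 uM ODS); 15 h 37 C; fluor ex450/em510.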
HEK293 cAMP ctrl: counter-screen for TSHR agonists: cAMP increase in parental HEK293 | parental HEK293 CNG cAMP sensor, membrane potential fluorescence | Potency, µM (titrated, usually from 57.1 µM), inactives show at the highest dose activation, hits mostly activators | hit rate 2.5% among 73,000; also: % of control where 0% means no effect; nearly all actives have a fitted effect of over 55% in size
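Counterscreen for endogenous-receptor signalling: CNG-channel HEK 293 cells report cAMP rise by membrane depolarization. After 60 min dye equilibration with 100 uM RO 20-1724, compounds incubated 30 min before bottom-read fluorescence at 590 nm.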
CRE Fsk mod: modulators of forskolin-stimulated CRE signaling in CHO cells; CHO CRE-bla reporter (cAMP response element driving beta-lactamase), forskolin EC10, beta-lactamase ratio; Potency, µM (doses to about 38.2 µM), inactives show top-dose activity change, negative = inhibition, usual class: activators; hit rate 2.5% among 71,000; active = well fitted activation curve with a large enough effect in the signal ratio, with a control signal flat, not every such curve was filed as active; inconclusive = small, poorly fitted or top-dose-only effect, or effect the other way, or a change in a side signal; the % refers to the signal ratio; also: % of control where 0% means no effect
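Using CellSensor CRE-bla CHO cells in Opti-MEM with 0.5% dialyzed FBS, compounds were titrated with EC10 NKH 477 for 3 h at 37 °C. CCF4 ratio (460/530 nm) gave %Activity; AC50 derived.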
TSHR ag: activates the human thyroid stimulating hormone receptor. HEK293-CNG-TSHR cells (CNG channel as cAMP sensor), membrane potential dye, cAMP. Potency, µM (highest dose often 57.1 µM), for inactives: at the highest dose activation, usual class: activators. hit rate 0.48% among 73,000; active = well fitted activation curve with a large enough effect in the main read-out, with a control signal flat, not every such curve was filed as active; inconclusive = small, poorly fitted or top-dose-only effect, or a change in a side signal; inactive = no such curve, though single readings can be large or run the other way; % of control where 0% means no effect;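 also: the control signal comes from parental cells without the receptor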
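HEK 293 cells stably expressing TSHR and a modified CNG channel, with CNG-only parental cells as counterscreen, were preloaded 60 min at room temperature with membrane potential dye containing 100 uM RO 20-1724. Compound exposure was 30 min, and depolarization was read as fluorescence at 590 nm.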
* = called active by the depositor; [ ] = another dose, or the depositor's remark. Most compounds without a hit are left out; they make up all but 7.4% or so of the library. Unless noted, calls follow the shape of the dose curve; as a rule, active = well fitted curve in the direction sought with a large enough effect; inconclusive = small, poorly fitted or top-dose-only effect, or another doubt; inactive = no such curve, though single readings can be large; an effect the other way counts as inactive or inconclusive. Potency is read from the fitted curve at half-maximal effect.

Results for N=C(N)S/C=C\C(=O)O ?
ERK AVP block: 18%; Tau filament bind: -21%; HEK293 cAMP ctrl: 1%; CRE Fsk mod: inconclusive; TSHR ag: 13%

What do the screens show for `O=C(CCCOc1ccc(Cl)cc1Cl)N1CCN(c2ccccn2)CC1`?
ERK AVP block: 40µM*; Tau filament bind: 29%; HEK293 cAMP ctrl: inconclusive; CRE Fsk mod: inconclusive; TSHR ag: inconclusive

What do the screens show for `COCCn1c(C(=O)N(C)C)cc2c1C[C@H]1CN(C(=O)c3ccccc3)[C@@](Cc3ccc(F)cc3)(C(=O)OC)[C@@H]21`?
ERK AVP block: 4%; Tau filament bind: 5%; HEK293 cAMP ctrl: 16µM*; CRE Fsk mod: -5%; TSHR ag: inconclusive

Results for COc1ccc(COC(=O)N/N=C2/C[C@@H](O)[C@@H](O)[C@@H]3[C@@H]4C(=O)N(C[C@@H]5CCCO5)C(=O)[C@H]4CC[C@@H]23)cc1 ?
ERK AVP block: 6%[11.5 µM]; HEK293 cAMP ctrl: 0%[11.4 µM]; TSHR ag: 6%[11.4 µM]

Results for CC1=NNC(=S)NCCCN2CCN(CCCNC(=S)NN=C(C)C=NNC(=S)NCCCN3CCN(CCCNC(=S)NN=C1)CC3)CC2 ?
ERK AVP block: 9%[11.5 µM]; Tau filament bind: inconclusive; HEK293 cAMP ctrl: 1%[11.4 µM]; CRE Fsk mod: -11%[7.6 µM]; TSHR ag: -3%[11.4 µM]

How did COc1ccc(-c2[nH]ncc2-c2ccc3c(c2)OCCO3)c(O)c1 do in these assays?
ERK AVP block: -17%; Tau filament bind: -12%; HEK293 cAMP ctrl: 15%; CRE Fsk mod: inconclusive; TSHR ag: 10%

Results for Cc1cc(C)n(C(=O)c2ccncc2)n1 ?
ERK AVP block: 19%; Tau filament bind: -1%; HEK293 cAMP ctrl: 3%; CRE Fsk mod: 4%; TSHR ag: -1%

How did CC1CN(C(=O)c2cccs2)CCN1C(=O)c1cccs1 (configuration not stated) do in these assays?
ERK AVP block: 3%; Tau filament bind: 232%; HEK293 cAMP ctrl: 32µM*; CRE Fsk mod: 21%; TSHR ag: inconclusive

How did CCCCCCc1c(C[C@H](N)C(=O)O)o[nH]c1=O do in these assays?
ERK AVP block: -7%; Tau filament bind: inconclusive; HEK293 cAMP ctrl: 2%; CRE Fsk mod: -8%; TSHR ag: 2%

What do the screens show for `Cc1c(S(=O)(=O)Nc2cccc(Cl)c2)c(=O)n(C)c(=O)n1C`?
Tau filament bind: -8%; HEK293 cAMP ctrl: 9%; CRE Fsk mod: 2µM*; TSHR ag: 7%

Results for COc1ccc(-n2nc(C(=O)Nc3ccc4c(c3)OCO4)c3ccccc3c2=O)c(OC)c1 ?
ERK AVP block: 5%; Tau filament bind: 15%; HEK293 cAMP ctrl: inconclusive; CRE Fsk mod: inconclusive; TSHR ag: inconclusive

What do the screens show for `O[C@@H]1CC[C@H]2Cc3ccccc3N=C21`?
Tau filament bind: inconclusive; HEK293 cAMP ctrl: 2%; CRE Fsk mod: -16%; TSHR ag: -3%

Results for CCC(SC1=Nc2ccccc2C2=NC(CC(C)C)C(=O)N12)C(=O)Nc1ccc2c(c1)OCO2 (configuration not stated) ?
ERK AVP block: -4%; Tau filament bind: -30%; HEK293 cAMP ctrl: 16µM*; CRE Fsk mod: inconclusive; TSHR ag: inconclusive

How did CCOC(=O)OCC1OC(C#Cc2ccccc2)C=CC1Oc1cccc(N(C)C)c1 (configuration not stated) do in these assays?
ERK AVP block: 24%[11.5 µM]; HEK293 cAMP ctrl: 24%[11.4 µM]; TSHR ag: 17%[11.4 µM]

Results for O=C(CSCc1cnn(-c2ccccc2)c1-n1cccc1)NCc1ccc2c(c1)OCO2 ?
ERK AVP block: 22%; Tau filament bind: 14%; HEK293 cAMP ctrl: 32µM*; CRE Fsk mod: 10%; TSHR ag: inconclusive

How did CCCCNC(=O)CN1C(=O)C(CC)Oc2ccc(Cl)cc21 (configuration not stated) do in these assays?
ERK AVP block: -3%; Tau filament bind: -10%; HEK293 cAMP ctrl: 10µM*; CRE Fsk mod: -1%; TSHR ag: inconclusive

How did COc1ccc(CNc2ncnc3ccc(-c4cccc(NS(C)(=O)=O)c4)cc23)c(OC)c1 do in these assays?
ERK AVP block: inconclusive; Tau filament bind: 420%; HEK293 cAMP ctrl: 21%; CRE Fsk mod: inconclusive; TSHR ag: 19%

What do the screens show for `O=c1c2[nH]c3ccc(F)cc3c2ncn1CCN1CCN(Cc2ccccc2)CC1`?
ERK AVP block: -4%; Tau filament bind: 25%; HEK293 cAMP ctrl: -6%; CRE Fsk mod: -3%; TSHR ag: -11%

What do the screens show for `O=C(Nc1ccc2c(c1)OCO2)c1cccc2c1C(=O)N(C1CCCCC1)C2`?
ERK AVP block: 40%; Tau filament bind: -26%; HEK293 cAMP ctrl: 19%; CRE Fsk mod: -9%; TSHR ag: 3.2µM*

What do the screens show for `Cc1cc(C)c2c(=O)[nH]c(SCC(=O)N3CCCCC3)nc2n1`?
ERK AVP block: 25%; Tau filament bind: 7%[11.4 µM]; HEK293 cAMP ctrl: 10%[11.4 µM]; CRE Fsk mod: 2.5µM*; TSHR ag: 13%[11.4 µM]

What do the screens show for `Clc1ccc(CSCc2ccc(Cl)cc2Cl)c(Cl)c1`?
ERK AVP block: 46%[11.5 µM]; Tau filament bind: -3%[11.4 µM]; HEK293 cAMP ctrl: -4%[11.4 µM]; CRE Fsk mod: 11%[7.6 µM]; TSHR ag: 1%[11.4 µM]

What do the screens show for `CCOC(=O)c1cn(-c2ccccc2)nc1-c1cccnc1`?
HEK293 cAMP ctrl: -2%[11.4 µM]; TSHR ag: 6%

Results for O=C(O)C1C(C(=O)O)C(C(=O)O)C1C(=O)O (configuration not stated) ?
ERK AVP block: -5%[11.5 µM]; Tau filament bind: 5%[11.4 µM]; HEK293 cAMP ctrl: 3%[11.4 µM]; CRE Fsk mod: 3%[7.6 µM]; TSHR ag: -10%[11.4 µM]

Results for COc1ccc(-c2noc(C)c2-c2ccc3ccccc3n2)c(O)c1 ?
ERK AVP block: -17%; Tau filament bind: 16µM*; HEK293 cAMP ctrl: 17%; CRE Fsk mod: -10%; TSHR ag: 30%

How did CC(=O)NC(CC(=O)O)C(=O)NC(CCC(=O)O)C(=O)O (configuration not stated) do in these assays?
ERK AVP block: 0%

Results for C=CCn1c(=O)c2ccccc2n2c(SCc3nc(N)nc(Nc4ccccc4C)n3)nnc12 ?
ERK AVP block: -9%; Tau filament bind: -5%; HEK293 cAMP ctrl: 8%; CRE Fsk mod: 7.9µM*; TSHR ag: 1%[11.4 µM]

Results for CC(C)Oc1ccc(CSc2nnc3n(C)c(=O)c4c5c(sc4n23)CCCC5)cc1 ?
ERK AVP block: -16%; Tau filament bind: 25%; HEK293 cAMP ctrl: 16µM*; CRE Fsk mod: 2%; TSHR ag: inconclusive

What do the screens show for `C[C@@](O)(CNS(=O)(=O)c1ccccc1)c1ccccc1`?
ERK AVP block: 2%[11.5 µM]; Tau filament bind: -2%[11.4 µM]; HEK293 cAMP ctrl: -5%[11.4 µM]; CRE Fsk mod: -1%[7.6 µM]; TSHR ag: 1%[11.4 µM]

Results for Cc1ccc(-c2noc(C3CCCN(C(=O)c4c(F)cccc4F)C3)n2)cc1 (configuration not stated) ?
ERK AVP block: inconclusive; Tau filament bind: 3%; HEK293 cAMP ctrl: 7.9µM*; CRE Fsk mod: inconclusive; TSHR ag: inconclusive

Results for CN1CCN(c2ccc(Cl)cc2NC(=O)c2cccc(S(=O)(=O)N(C)C)c2)CC1 ?
ERK AVP block: -4%; Tau filament bind: 20%; HEK293 cAMP ctrl: -3%; CRE Fsk mod: 5µM*; TSHR ag: -10%
